# From PubChem BioAssay (NCATS)
# Inconclusive results are not listed. Entries that show only a call come without a potency. Calls of active or inactive are those of the source. Calls follow the shape of the dose curve; as a rule, active = well fitted curve in the direction sought with a large enough effect; inconclusive = small, poorly fitted or top-dose-only effect, or another doubt; inactive = no such curve, though single readings can be large; an effect the other way counts as inactive or inconclusive.
# What was measured:
# UISO = assay: qHTS assay to identify novel small-molecules to repurpose for Merkel cell carcinoma treatment (AID 1296009); conditions: MCC and control cell lines, CellTiter-Glo viability, 72 h; series mostly up to 46 µM; also: nearly all actives have a fitted effect of over 60% in size
# In short: (§1)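 Luminescence from CellTiter-Glo, read 10 min after addition at room temperature, reported viability following a 72 hr, 37 degree celsius treatment with NPC or MIPE compounds in titration; values normalized to plate controls.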
# WaGa = assay: as above; conditions: MCC and control cell lines, CellTiter-Glo viability, 72 h; series mostly up to 46 µM
# In short: as §1
# C33A = assay: Primary qHTS to identify gynecologic anti-cancer compounds using libraries of approved drugs and bioactive compounds (AID 1345084); conditions: Gynecologic cancer cell panel viability, ATPlite luminescence, 48 h; series mostly up to 57.5 µM; also: nearly all actives have a fitted effect of over 55% in size
# In short: (§2)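 Luminescence from the ATPlite ATP-monitoring reagent indicates viable cell number; lower signal means cytotoxicity. Cells received compound 16 h after seeding and were exposed for 48 h across five concentrations.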
# CAOV3 = assay: as above; conditions: Gynecologic cancer cell panel viability, ATPlite luminescence, 48 h; series mostly up to 57.5 µM
# In short: as §2
# Es-2 = assay: as above; conditions: Gynecologic cancer cell panel viability, ATPlite luminescence, 48 h; series mostly up to 57.5 µM
# In short: as §2
# CASKI = assay: as above; conditions: Gynecologic cancer cell panel viability, ATPlite luminescence, 48 h; series mostly up to 57.5 µM
# In short: as §2
# MKL-2 = assay: qHTS assay to identify novel small-molecules to repurpose for Merkel cell carcinoma treatment (AID 1296009); conditions: MCC and control cell lines, CellTiter-Glo viability, 72 h; series mostly up to 46 µM; also: nearly all actives have a fitted effect of over 60% in size
# In short: as §1
# HeLa = assay: Primary qHTS to identify gynecologic anti-cancer compounds using libraries of approved drugs and bioactive compounds (AID 1345084); conditions: Gynecologic cancer cell panel viability, ATPlite luminescence, 48 h; series mostly up to 57.5 µM; also: nearly all actives have a fitted effect of over 55% in size
# In short: as §2
# Potency is read from the fitted curve at half-maximal effect.
SMILES,Potency (UISO),Potency (WaGa),Potency (C33A),Potency (CAOV3),Potency (Es-2),Potency (CASKI),Potency (MKL-2),Potency (HeLa)
CN(C)CC/C=C1\c2ccccc2COc2ccccc21,inactive,inactive,inactive,inactive,inactive,–,–,–
CCCC(C(=O)OCCN(CC)CC)(c1ccccc1)c1ccccc1,26.6 µM (active),–,–,–,–,inactive,–,–
C[N+](C)(C)CCCCCCCCCC[N+](C)(C)C,–,–,inactive,–,inactive,inactive,–,–
Nc1ncn([C@@H]2O[C@H](CO)[C@@H](O)[C@H]2O)c(=O)n1,9.44 µM (active),16.8 µM (active),–,–,3.98 µM (active),–,–,–
CN1C[C@H](C(=O)N[C@]2(C)O[C@@]3(O)[C@@H]4CCCN4C(=O)[C@H](Cc4ccccc4)N3C2=O)C[C@@H]2c3cccc4[nH]cc(c34)C[C@H]21,inactive,inactive,–,inactive,inactive,inactive,inactive,–
O=c1[nH]c(=O)n([C@H]2C[C@H](O)[C@@H](CO)O2)cc1Br,–,–,inactive,–,inactive,inactive,inactive,–
OCCN1CCN(CC/C=C2/c3ccccc3Sc3ccc(C(F)(F)F)cc32)CC1,–,–,inactive,–,–,inactive,–,–
COCCOC(=O)C1=C(C)NC(C)=C(C(=O)OC(C)C)C1c1cccc([N+](=O)[O-])c1 (stereo unspecified),–,26.6 µM (active),inactive,inactive,inactive,inactive,–,inactive
Nc1nc(N)c2nc(-c3ccccc3)c(N)nc2n1,–,26.6 µM (active),10 µM (active),–,15.8 µM (active),–,–,–
CCC(=O)c1ccc2c(c1)N(CCCN(C)C)c1ccccc1S2,–,–,inactive,–,inactive,inactive,–,inactive
Cc1cc(C)c(/C=C2\C(=O)Nc3ccccc32)[nH]1,–,inactive,inactive,inactive,inactive,inactive,inactive,–
COC(=O)[C@H]1[C@H]2C[C@@H]3c4[nH]c5cc(OC)ccc5c4CCN3C[C@H]2C[C@@H](OC(=O)c2cc(OC)c(OC)c(OC)c2)[C@@H]1OC,–,–,inactive,inactive,inactive,inactive,–,inactive
COC(=O)[C@@H](N)Cc1ccc(O)c(O)c1,inactive,–,inactive,inactive,inactive,inactive,–,inactive
COC(=O)C1=C(C)NC(C)=C(C(=O)OCCN(C)Cc2ccccc2)C1c1cccc([N+](=O)[O-])c1 (stereo unspecified),23.7 µM (active),–,inactive,–,inactive,inactive,–,–
CCCCNc1c(C(=O)OCC)c(C)nc2c1cnn2CC,–,inactive,inactive,inactive,inactive,inactive,inactive,–
CC(C)COCC(CN(Cc1ccccc1)c1ccccc1)N1CCCC1 (stereo unspecified),–,–,–,25.1 µM (active),inactive,inactive,–,inactive
CC[N+](C)(C)c1cccc(O)c1,–,–,inactive,inactive,inactive,inactive,–,inactive
CCCOc1ccccc1-c1nc2n[nH]nc2c(=O)[nH]1,inactive,inactive,inactive,inactive,inactive,inactive,inactive,inactive
CNCCCN1c2ccccc2CCc2ccccc21,–,–,inactive,–,inactive,–,–,inactive
CCOC(=O)c1cnc2c(cnn2CC)c1NN=C(C)C,inactive,inactive,inactive,inactive,inactive,inactive,–,inactive
CO[C@@]1(NC(=O)CSCC#N)C(=O)N2C(C(=O)O)=C(CSc3nnnn3C)CS[C@@H]21,inactive,–,inactive,inactive,inactive,inactive,–,inactive
CN(C)CCOC(=O)COc1ccc(Cl)cc1,inactive,inactive,inactive,inactive,inactive,inactive,inactive,inactive
